# From PubChem BioAssay
# An excerpt weighted towards active compounds, which were near 7.9% of everything screened.
# HCMV inh = inhibitors of human cytomegalovirus. HFF cells, HCMV-luciferase reporter, 72 h; hits give low values. activity change, negative = inhibition, % at 57.5 µM. 4.5% of 410,000 active. AID 1259415; in the data active = activity change below about -60%; inconclusive = no clear call, values can overlap the other calls; inactive = above about -39%
#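 Compounds were evaluated in HFFs infected with an HCMV luciferase reporter virus (MOI 1 PFU/cell). Luciferase in lysates collected 72 h post infection served as the replication measure.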
# LASV entry inh = blocks Lassa virus binding to or entry into cells. Lassa virus pseudotype entry inhibition, cell reporter. Potency, µM (doses to about 37.9 µM), for inactives: at the top dose activity change, negative = inhibition, usual class: inhibitors. 1.2% of 300,000 active. AID 540256; calls by dose curve; tested in HEK293 cells; also: potency is read from the fitted curve at half-maximal effect; nearly all actives have a fitted effect of over 50% in size
# MARV entry inh = blocks Marburg virus binding to or entry into cells; Potency, µM (titrated, usually from 37.8 µM), inactives show top-dose activity change, negative = inhibition, actives largely listed as inhibitors; 1.8% of 300,000 active; Marburg virus pseudotyped entry inhibition, cell reporter; calls by dose curve; tested in HEK293 cells; also: potency is read from the fitted curve at half-maximal effect
# HCV inh = blocks hepatitis C virus. Huh7.5.1 HCVcc-Cre infection, luciferase reporter, 44 h. 3.4% of 340,000 active. Potency, µM (doses to about 41.8 µM), inactives show at the highest dose activity change, negative = inhibition, usual class: inhibitors; active = well fitted inhibition curve with a large enough effect; inconclusive = small, poorly fitted or top-dose-only effect, or another doubt; inactive = no such curve, though single readings can be large or run the other way; also: potency is read from the fitted curve at half-maximal effect
#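 Reporter virus HCVcc-Cre (~0.5 moi) infects cells exposed to compound; seeding density 1,000 cells/well with 4 h settling beforehand. Luminescence, 15 sec read, taken 44 h post-infection following a 15 min RT substrate incubation.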
# FMDV antiviral = antivirals against foot and mouth disease virus. FMDV antiviral cell-based qHTS. Potency, µM (series often up to 57.9 µM), without a hit: at the top dose activity change, negative = inhibition, hits mostly inhibitors. 1.2% of 410,000 active. AID 1159524; calls by dose curve; tested in HEK293T cells; also: read-out not given here; potency is read from the fitted curve at half-maximal effect; nearly all actives have a fitted effect of over 45% in size
# An asterisk follows results filed as active; ? = inconclusive; . = not tested or not shown; + = active, no number; ! = not active in a repeat; [ ] = dose if it differs, or a comment. % is scaled to controls: 0 for no effect and ±100 for the full control effect.
SMILES,HCMV inh,LASV entry inh,MARV entry inh,HCV inh,FMDV antiviral
CC(NC(=O)Nc1ccc(O)cc1)(C(F)(F)F)C(F)(F)F,-3,-21%,-4%,4%,-5%
COc1cccc(CCNC(=O)c2cnc3sc(N4CCOCC4)nn3c2=O)c1,14,.,0%[46.1 µM],.,-19%
Nc1ccc(C#Cc2cncnc2Nc2ccc(OCc3cccc(F)c3)c(Cl)c2)cc1,.,3.1µM*,.,.,.
COc1ccccc1OC(=O)c1cc2ccccc2oc1=O,23,?,?,34%,19%
Cc1cc(C)nc(NN=C(c2ccccc2)c2ccccc2)n1,?,?,10µM*,?,-14%
Cc1cccc(CSc2nnc(CCCCCN)o2)c1,-76*,?,?,.,-19%
COc1ccc(C2=C/C(=C\c3ccccc3OC(C)=O)C(=O)O2)cc1,15,.,.,-3%,53%
COc1ccc(NC(=O)CCc2c(C)nn(-c3ccc(N4CCCC4)nn3)c2C)cc1Cl,70,?,.,.,21%
Cc1ccc(-n2c(SCC(=O)N/N=C/c3c(C)nn(-c4ccccc4)c3C)nc3ccccc3c2=O)cc1,-63*,-22%,?,?,0%
COc1ccc([N+](=O)[O-])cc1NC(=O)C(C)OC(=O)c1ccccc1C(=O)c1ccc(Cl)cc1 (stereo not drawn),-65*,?,-27%,?,24%
CSc1ncccc1C(=O)N1CCCC(CCC(=O)NCc2ccc(F)c(F)c2)C1 (stereo not drawn),-14,10%,-22%[46.1 µM],17%,1%
CC/C(=N\N1CCCCCC1)c1c(O)n(-c2ccc(C)cc2)c(=O)[nH]c1=O,-19,0.4µM*,11%,4%,0%
Cc1nnsc1S(=O)c1ccc(Cl)cc1 (stereo not drawn),?,.,.,?,-22%
Cc1c(C(=O)N2CCc3ccccc3C2)oc2ccc(S(=O)(=O)N3CCCCCC3)cc12,-32,?,?,8.9µM*,-3%
CC(C)n1c2ccccc2c2nc3ccccc3nc21,-18,2%,?,13µM*,-28%
O=C1NC[C@H](Cc2ccccc2)N(C[C@@H]2CCCN2C[C@H](Cc2ccccc2)N2C[C@H](Cc3ccccc3)N(CC3CCCCC3)C(=O)C2=O)C1=O,-10,.,.,.,3%
COc1cnc(-c2ccccn2)nc1N(C)C,-99*,?,?,?,-10%
O=C(Nc1ccc2c(c1)OCCO2)c1[nH]c(C(F)(F)F)nc1-c1ccccc1,-74*,.,.,.,-19%
c1ccc(CCNc2ccccn2)nc1,25,4%,7%,12%,28%
CCOC(=O)N1CCC(N2C(=O)c3ccccc3C2Nc2ccc(C)cc2)CC1 (stereo not drawn),-39,.,.,11%,-23%
COC(=O)[C@@]1(C=C2c3ccc(F)cc3[C@@H](OC)[C@@H]2C)[C@@H]2C=CC[C@@H]21,.,.,-19%[14.2 µM],.,.
CC1CCCN(C(=O)COC(=O)c2ccc3[nH]c4c(c3c2)CCCC4)C1 (stereo not drawn),-14,?,?,?,39%
CCOC(=O)c1ccc(NC(=O)CSc2nc(-c3ccc(F)cc3)cc(C(F)(F)F)c2C#N)cc1,-19,8%[46.1 µM],3%[46.1 µM],.,10%
COc1ccc(/C=C/C(=O)c2c(O)cc(C)oc2=O)c(OC)c1,-38,15%,-7%,11µM*,10%
O=C(C[n+]1cccc(Br)c1)c1ccccc1,61,-16%[46.1 µM],24%[46.1 µM],5%,2%
SMILES,HCMV inh,LASV entry inh,MARV entry inh,HCV inh,FMDV antiviral
C=C1CC(COc2ccc3c(C)c(Cl)c(=O)oc3c2)(c2ccccc2)OC1=O (stereo not drawn),-98*,10µM*,7.1µM*,?,22µM*
CCCOc1ccc(C2C3=C(Nc4nc(N)[nH]c(=O)c42)c2ccccc2C3=O)cc1 (stereo not drawn),-67*,.,.,?,19%
Cc1ccc(C)c(-n2c3nc(=O)[nH]c(=O)c-3cc3cc([N+](=O)[O-])ccc32)c1,?,3.2µM*,?,-23%,28µM*
O=C1c2ccccc2C(Nc2ccc(-c3nc4ccccc4[nH]3)cc2)N1Cc1ccco1 (stereo not drawn),-39,.,0%,10µM*,0%
Cn1nnnc1Sc1ncnc2scc(-c3ccc4c(c3)OCO4)c12,-86*,.,.,.,0%
CCOc1cc(C(=O)OC(C(=O)NC(=O)NC)c2ccccc2)ccc1OCC(=O)N1CCOCC1 (stereo not drawn),34,17%,?,-19%,-16%
CCCC(O)c1nc2ccccc2n1CCCOc1ccc(Cl)cc1 (stereo not drawn),-76*,17%[46.1 µM],-6%[46.1 µM],.,20µM*
COc1ccc2c(c1)c1c(c(=O)n(-c3ccc(OC)c(OC)c3)c(=O)n1Cc1ccc(F)cc1)n2C,11,15%[46.1 µM],.,.,3%
O=C(Nc1ccc(OC(F)F)c(Cl)c1)C(c1ccccc1)c1ccccc1,-30,.,.,?,40µM*
CC(C)c1cnc2c(c1SCC(=O)N1CCCCC1)c(=O)n(C)c(=O)n2C,23,-22%[46.1 µM],.,.,2%
CN1C(=O)Cc2cc(S(=O)(=O)N3CCN(c4ccc(Cl)cc4)CC3)ccc21,+!,-8%[46.1 µM],21%[46.1 µM],-6%,-18%
CCOc1ccc(NC(=O)c2cc3ccccc3cc2O)cc1,18,.,.,?,36%
CSc1ccc(CN2CCN(C(=O)CC(C)C)CC2)cc1,-31,0%[46.1 µM],?,11µM*,-19%
CCN1CCN(c2ccc(NC(=O)c3cccc(S(=O)(=O)N4CCCC4)c3)cc2)CC1,0,3%[46.1 µM],14%,-21%,-10%
Cc1ccc(Oc2nnc(-c3ccc(C)cc3)c3ccccc23)cc1,7,14%,?,?,8%
OC(COc1ccccc1)CN1CCCCC1 (stereo not drawn),-5,-9%,6%,26%,-6%
CN(C(=O)c1cccc(NC(=O)Cc2ccc(NC(=O)C3CCN(C(=O)C4CC4)CC3)cc2)c1)C1CCCC1,5,.,.,6%,-13%
COc1ccc(O)c(CN2CCCN(c3nc(C)c4cc(C)c(C)cc4n3)CC2)c1,.,.,.,.,5%
CCc1ccc(CNC(=O)c2cnc3sc(N(CC)CC)nn3c2=O)cc1,?,?,.,.,-20%
CCOC(=O)/C=C/c1cnn(-c2ccccc2)c1,129,20%,?,-6%,41%
O=S(=O)(NC1CCN(S(=O)(=O)c2c(F)cccc2F)CC1)c1ccc2c(c1)OCCO2,12,.,.,.,17%
CC(C)(O)/C=C/C(=O)C(C)(O)C1C(O)CC2(C)C3CC=C4C(C=C(O)C(=O)C4(C)C)C3(C)C(=O)CC12C (stereo not drawn),-97*,0.32µM*,0.11µM*,?,-5%
Cn1nc(CC(=O)NCc2ccc(C(F)(F)F)cc2)c2ccccc2c1=O,21,-23%,?,?,16µM*
CN(c1ccccc1)S(=O)(=O)c1cccc(NC(=O)CCNC(=O)c2ccc([N+](=O)[O-])cc2)c1,19,?,4%,11µM*,40µM*
CCOC(=O)N/N=C/c1c(C)nn(-c2cccc(C(F)(F)F)c2)c1Cl,?,7.1µM*,?,2.2µM*,?
CCn1c(=N)c(C(=O)NCc2cccnc2)cc2c(=O)n3cc(C)ccc3nc21,?,?,?,.,-14%
